High-throughput results (PubChem)
KCNQ2 block = rat KCNQ2 potassium channel inhibitors, primary screen, cell-based, CHO-K1, FluxOR thallium flux, B-score | B-score at 10 µM | 20 min; active compounds read low | actives 1.1% (n = 310,000) | Potassium voltage-gated channel subfamily KQT member 2 (Rattus norvegicus), O88943;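 active = fluorescence ratio B-score at most minus 3 library SDs, with starting brightness B-score within 2 library SDs, cut at about -5.5 in these data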
Target sequence (O88943 whole entry, looked up): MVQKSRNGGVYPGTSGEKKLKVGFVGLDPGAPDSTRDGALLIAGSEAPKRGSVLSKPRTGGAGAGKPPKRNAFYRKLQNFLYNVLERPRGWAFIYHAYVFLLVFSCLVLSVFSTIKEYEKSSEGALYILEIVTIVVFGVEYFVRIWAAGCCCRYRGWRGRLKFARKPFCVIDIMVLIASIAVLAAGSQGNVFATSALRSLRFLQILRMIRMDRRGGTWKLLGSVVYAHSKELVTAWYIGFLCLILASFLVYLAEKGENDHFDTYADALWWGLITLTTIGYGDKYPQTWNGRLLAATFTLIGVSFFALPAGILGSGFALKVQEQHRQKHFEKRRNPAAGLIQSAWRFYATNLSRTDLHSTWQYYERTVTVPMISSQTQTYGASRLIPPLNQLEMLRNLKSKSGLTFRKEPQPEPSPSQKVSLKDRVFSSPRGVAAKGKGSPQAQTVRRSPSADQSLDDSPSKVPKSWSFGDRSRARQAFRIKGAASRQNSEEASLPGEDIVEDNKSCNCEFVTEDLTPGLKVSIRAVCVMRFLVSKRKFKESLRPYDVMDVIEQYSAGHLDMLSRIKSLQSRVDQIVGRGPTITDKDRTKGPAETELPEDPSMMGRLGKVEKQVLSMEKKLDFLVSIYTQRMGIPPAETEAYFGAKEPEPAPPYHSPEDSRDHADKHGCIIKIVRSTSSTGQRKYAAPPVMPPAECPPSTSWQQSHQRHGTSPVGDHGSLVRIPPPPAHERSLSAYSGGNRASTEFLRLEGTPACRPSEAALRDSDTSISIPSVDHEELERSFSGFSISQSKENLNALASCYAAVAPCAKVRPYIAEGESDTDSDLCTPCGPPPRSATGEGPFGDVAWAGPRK
KCNQ2 enhance = potentiators of rat KCNQ2 potassium channel; Potassium voltage-gated channel subfamily KQT member 2 (Rattus norvegicus), O88943; CHO-K1 KCNQ2, FluxOR thallium flux fluorescence; active compounds read high; B-score at 10 µM; actives 0.54% (n = 310,000); AID 2239, 2010;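 active = fluorescence ratio B-score at least 3 SD of library B-scores, with initial fluorescence B-score within 3 of them, cut at about 5.3 in these data; same plate scores as AID 2156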;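 note: B-score of peak minus minimum over baseline fluorescence ratio after K+ and Tl+ stimulus; positive B-score means potentiation of KCNQ2 with more thallium influx and brighter signal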
* marks the source's active call; other numbers are inactive results; i = inactive; . = no result given. In the library only some 1.6% were active in any assay of this set; here they are far more common.

SMILES | KCNQ2 block | KCNQ2 enhance
Fc1ccc(-n2cc(-c3ccccc3)c3c(NN4CCOCC4)ncnc32)cc1 | i | 0.01
COc1ccc(-n2c(C)cc(/C=C3\SC(=S)N(Cc4ccco4)C3=O)c2C)cc1 | i | .
COc1cccc(C(=O)N2CCn3c2nc2ccccc23)c1 | -8.7* | -8.7
COc1ccc(COCC(O)CN(Cc2ccco2)Cc2ccccc2O)cc1 (centres undefined) | i | .
Cc1cccc(N=Nc2ccc(O)c3ncccc23)c1 | i | 6.9*
Cc1nn(-c2ccccc2)c2c1C(c1ccc(Cl)cc1)N(c1ccccc1)C(=O)N2 (centres undefined) | -7.6* | -7.6
COc1ccc(Cn2nnnc2C(c2cc3cccc(C)c3[nH]c2=O)N2CCOCC2)cc1 (centres undefined) | i | .
CC(C)Cn1cc(C(=O)N2CCC(C)CC2)c2c3ccccc3n(C)c2c1=O | -7* | -7
CC(SC1=Nc2ccccc2C2CC=NN12)C(=O)NC1(C#N)CCCCC1 (centres undefined) | -8.7* | -8.7
O=C(c1ccc(OCCN2CCCCC2)cc1)c1c(-c2ccc(O)cc2)sc2cc(O)ccc12 | -6* | -6
N/C(=N\OC(=O)c1cccc2ccccc12)c1cccc([N+](=O)[O-])c1 | i | 0.82
Cc1cc(N2CCCCC2)nc(SCC(=O)c2ccccc2)n1 | i | .
FC(F)(F)c1cccc(Cn2c3[n+](c4ccc(C(F)(F)F)cc42)CCCCC3)c1 | i | .
CSc1nc(-c2ccc(C)cc2)[nH]c1S(=O)(=O)c1ccccc1 | i | .
Cc1cc(C)cc(N(CCC#N)C(=O)COC(=O)C2CCN(S(=O)(=O)c3ccc(C)c(C)c3)CC2)c1 | i | 0.72
Cc1[nH]n(-c2ccccc2)c(=O)c1N=Nc1ccccc1O | i | 1.5
CC(C)Cc1cc(C(=O)N2CCCC(CO)(Cc3ccc(F)cc3F)C2)n[nH]1 (centres undefined) | i | .
COC(CNC(=O)C1CCC(CNS(=O)(=O)c2c(C)cc(C)cc2C)CC1)OC (centres undefined) | i | 0.32
COc1ccc([N+](=O)[O-])c(OC)c1C(=O)NC(=O)Nc1nc(C)nc(C)n1 | i | .
O=C(C1COc2ccccc2O1)N1CCN(c2ccccc2F)CC1 (centres undefined) | i | .
O=S(=O)(c1ccccc1)N1CCN=C1SCc1c(F)cccc1Cl | -6.3* | -6.3
Cn1c(CNC(=O)c2ccco2)nnc1SCC(=O)c1ccc(F)cc1 | i | 0.02
COC(=O)C(Cc1ccccc1)NC(=O)COc1ccc(C(C)(C)C)cc1 (centres undefined) | -5.6* | -5.6
COc1cccc(NC(=O)c2ccc(NC(=O)C(C)(C)C)cc2)c1 | i | 1.2
CCSc1nc(=S)cc(C)[nH]1 | i | 13*
SMILES | KCNQ2 block | KCNQ2 enhance
CCCCNC(=S)Nc1ccc([N+](=O)[O-])cc1 | i | 12*
COc1nc(C)cc(C)c1S(=O)(=O)c1ccc(Cl)cc1 | i | 0.07
CC[C@@H]1CC=C[C@H]2[C@H]1C(=O)N(Cc1ccccc1)[C@H]2c1ccc2ccccc2c1 | -5.7* | -5.7
O=C(COc1cc(O)c2c(=O)cc(-c3ccccc3)oc2c1)c1ccccc1 | -5.9* | -5.9
CCCCCCN1CC(=O)N2Cc3[nH]c4ccccc4c3C[C@H]2C1=O | -6.9* | -6.9
CCC(Oc1ccccc1)C(=O)Nc1ccccc1N1CCCC1 (centres undefined) | i | .
COc1ccc(N(C)S(=O)(=O)c2cccc(C(=O)Nc3cc(OC)ccc3OC)c2)cc1 | i | .
CCOC(=O)c1c(-c2cccs2)csc1NC(=O)c1ccncc1 | i | 0.91
COc1cc(SC)ccc1C(=O)OCC(=O)N1CCCC1 | i | .
CCOC(=O)c1c(C)[nH]c(C)c1S(=O)(=O)NCC1CCN(Cc2ccccc2OC)CC1 | i | 0.07
O=C1N(c2ccccc2)c2ccccc2C1(Cc1ccncc1)Cc1ccncc1 | -5.6* | -5.6
COc1ccc([C@H]2[C@H](C(=O)OC(C)(C)C)N3N=Cc4ccccc4C3C23C(=O)c2ccccc2C3=O)cc1OC (some centres undefined) | i | .
CC(OC(=O)Cc1n[nH]c(=O)c2ccccc12)C(=O)Nc1ccc(F)cc1Cl (centres undefined) | i | 1.1
CCC1Oc2ccc(C)cc2N(Cc2cccc(C)c2)C1=O (centres undefined) | -5.9* | -5.9
O=C(NCC(c1ccco1)N1CCc2ccccc2C1)c1ccc(F)cc1 (centres undefined) | -5.7* | -5.7
Cc1ccc2c(c1)N(CC(=O)N1CCCC1)C(=O)c1cccnc1O2 | i | .
Cn1c(=O)c2c(SCC(=O)N3CCOCC3)nc(C3CCCCC3)nc2n(C)c1=O | i | 3.8
CN1C(=O)Cc2cc(S(=O)(=O)N3CCN(c4cccc(C(F)(F)F)c4)CC3)ccc21 | i | 0.84
CC(=O)N1c2ccccc2C(C)(c2ccccc2)CC1(C)C (centres undefined) | i | .
Cc1ccc(C2(O)CN(c3ccccc3)C3=[N+]2CCS3)cc1 (centres undefined) | i | .
COc1ccccc1-c1cc(C(=O)N2CCN(c3ccccc3)CC2)no1 | i | .
CCc1ccccc1Nc1nc(N)nc(CSCC(=O)Nc2ccc(C)c(C)c2)n1 | i | 19*
CC(NC(=O)C(=O)NCCc1c[nH]c2ccccc12)c1ccccc1 (centres undefined) | i | 0.09
N#Cc1cc2cc3c(cc2nc1NCCNC(=S)NCCCN1CCOCC1)OCO3 | i | .
Cc1cc(C)cc(NC(=O)C2CCCN2S(=O)(=O)c2ccc3c(c2)n(C)c(=O)c(=O)n3C)c1 (centres undefined) | i | 0.82
SMILES | KCNQ2 block | KCNQ2 enhance
CCn1c(=O)n(CC)c2cc(N3CCCC3)c(NC(=O)c3cccc(C)c3)cc21 | i | .
COc1cccc(NC(=O)CN(C)C(=O)c2cccc(S(=O)(=O)N3CCN(c4ccccc4)CC3)c2)c1 | i | 0.05
O=C(c1ccccc1)N1CCN(c2ccc([N+](=O)[O-])c(NCC3CCCO3)c2)CC1 (centres undefined) | i | .
O=C(c1oc2ccccc2c1CSCc1ccccc1)N1CCN(c2ncccn2)CC1 | -6.2* | -6.2
CCOc1cc(-c2cn(S(=O)(=O)c3cccc4nsnc34)nc2N)cc(OCC)c1OCC | -6.3* | -6.3
COc1ccccc1NC(=O)C1=C(C)Nc2ncnn2C1c1ccccc1C (centres undefined) | i | 0.97
Cn1cnc2c(NCc3ccco3)ncnc21 | -7* | -7
CCN(CC)C(=S)SCC(=O)NC12CC3CC(CC(C3)C1)C2 | i | 8.8*
Cc1ccc2oc(C(=O)N(C)Cc3ccc(C)o3)c(C)c2c1 | -7.9* | -7.9
Cc1ccccc1NS(=O)(=O)c1cc(C(=O)NCc2ccncc2)ccc1Cl | i | .
COc1cc2c(c3oc(-c4ccccc4)cc(=O)c13)C=CC(C)(C)O2 | -6* | -6
COc1cc(CNCc2ccccn2)ccc1OCc1ccc(Cl)c(Cl)c1 | -5.9* | -5.9
Cc1ccc2c(c1)N/C(=C(\C=C(/Cl)[N+](=O)[O-])[N+](=O)[O-])N2 | -6.8* | -6.8
CC(=O)c1cnn(-c2ccccc2)c1C | i | 2.2
CCOC(=O)C1=C(CNCc2ccccc2Cl)NC(=O)NC1c1cccc([N+](=O)[O-])c1 (centres undefined) | -6.3* | -6.3
O=C(NCc1ccco1)c1cc2nc(-c3ccc4c(c3)OCO4)cc(C(F)(F)F)n2n1 | -8.2* | -8.2
